PME-1 primary: PME-1 (human) inhibition | Q9Y570 | 320,000 tested, 0.53% active | inhibition, % at 5.9 µM | recombinant PME-1, FP-Rh probe fluorescence polarization | AID 2130;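 active means inhibition above the campaign mean of all compounds plus 3 SD, cut at about 26% in these data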;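 further: competitive labeling of PME-1 active site by serine hydrolase directed probe; 0% = PME-1 with DMSO and 100% = wells lacking PME-1 enzyme; inhibitors block probe labeling so polarization falls and inhibition rises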
Fam108B counter: Fam108B inhibition, counter-screen for RBBP9 inhibitors | AID 1947 | inhibition, % at 9.51 µM | recombinant Fam108B, FP-Rh probe fluorescence polarization | 300,000 tested, 0.33% active;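 active means inhibition above the screen mean inhibition plus 3 SD, computed separately per campaign, cut at about 18% in these data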;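 further: inhibitors lower polarization as less probe binds the enzyme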
pPAFAH inh: pPAFAH (human) enzyme inhibition; recombinant pPAFAH, FP-rhodamine probe fluorescence polarization; inhibition, % at 3.39 µM; 330,000 tested, 1.5% active; AID 463082;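 active means inhibition above the mean inhibition across the screen plus 3 SD, cut at about 25% in these data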;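 further: inhibitors block binding of the rhodamine activity-based probe so polarization drops; 0% = enzyme with DMSO and 100% = wells lacking pPAFAH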
GSTO1 counter: GSTO1 inhibition, counter-screen for RBBP9 inhibitors; P78417; recombinant GSTO1, activity-based probe fluorescence polarization; inhibition, % at 5.96 µM; 300,000 tested, 1.1% active; AID 1974;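 active means inhibition above the campaign mean inhibition plus 3 SD, cut at about 35% in these data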;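 further: 0% = GSTO1-1 with DMSO and 100% = wells lacking GSTO1-1 enzyme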
Target sequence (P78417 whole entry, looked up): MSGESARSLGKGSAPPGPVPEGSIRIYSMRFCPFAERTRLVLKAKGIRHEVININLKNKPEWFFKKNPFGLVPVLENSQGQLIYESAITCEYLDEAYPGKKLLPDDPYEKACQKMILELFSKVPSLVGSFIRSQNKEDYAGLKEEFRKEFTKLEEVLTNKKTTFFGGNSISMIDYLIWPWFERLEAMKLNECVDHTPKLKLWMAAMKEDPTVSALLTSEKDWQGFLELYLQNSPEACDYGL
PAD4 inh: PAD4 (human) enzyme inhibition; Q9UM07; recombinant PAD4, RCA probe fluorescence polarization; inhibition, % at 6.36 µM; 330,000 tested, 0.41% active; AID 485272;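 active means percent inhibition above a cutoff equal to the mean of all tested compounds plus 3 SD, cut at about 15% in these data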;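 further: 0% = PAD4 with RCA probe and DMSO and 100% = probe without PAD4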
Fam108b confirm: Fam108b (mouse) hydrolase inhibition, confirmation assay; inhibition, % at 9.51 µM; shares compounds with Fam108B counter; 930 tested, 44% active; recombinant Fam108b, FP-Rh probe fluorescence polarization;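 active means inhibition above a limit from the primary screen, the mean over all compounds plus 3 SD, cut at about 19% in these data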;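 further: 0% = median of active Fam108b wells and 100% = catalytically dead S170A mutant; inhibitors free the probe so polarization falls as inhibition rises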
Fam108b ABPP HTS: inhibits mouse Fam108b in gel-based ABPP; shares compounds with Fam108B counter; inhibition, % at 20 µM; 260 tested, 44% active; AID 588649; recombinant Fam108b, fluorophosphonate probe; in the data active means inhibition above about 40%
Numbers without * were called inactive; nt = not tested or not shown; ! = not active in a repeat. Rows were chosen to be rich in hits. Some 2.3% of all compounds tested hit in one or more screens of this group.

SMILES	PME-1 primary	Fam108B counter	pPAFAH inh	GSTO1 counter	PAD4 inh	Fam108b confirm	others
Brc1csc(C=NNc2nc3ccccc3s2)c1	nt	nt	nt	nt	nt	nt	Fam108b ABPP HTS=70*
CCC12OC(=N)C(C#N)(C1C)C(C#N)(C#N)C(c1ccccc1)O2 (centres undefined)	-1	0	1	0	3	nt
CCN(c1ccccc1)S(=O)(=O)c1ccc(NC(=O)c2nc(S(C)(=O)=O)ncc2Cl)cc1	17	38*	-4	-47	-2	37*	Fam108b ABPP HTS=80*
CCOc1cc(N2CCOCC2)c(OCC)cc1NC(=O)COC(=O)COc1ccc(C#N)cc1	1	0	17	3	0	nt
Cc1ccc(S(=O)(=O)N2CCCCC2)cc1NC(=O)COC(=O)Cc1cccc(C(F)(F)F)c1	-4	-5	7	1	-5	nt
COc1ccc(-c2ccccc2NC(=O)C2CCCN(Cc3ccc(C)o3)C2)cc1 (centres undefined)	4	-1	-5	0	-1	nt
O=C(c1ccc(OCCN2CCCCC2)cc1)c1c(-c2ccc(O)cc2)sc2cc(O)ccc12	6	21*	19	-45	-3	24*!
CCCCN(CC)C(=O)Cn1cnc2ccc(S(=O)(=O)N3CCC(C)CC3)cc2c1=O	-6	3	5	1	-1	nt
Cc1ccccc1C(=NCCCN(C)C)c1ccccc1C	-1	3	1	1	2	nt
COc1ccc(OC(=O)c2ccncc2)cc1	0	-3	2	1	10	nt
CCCCN(C(=O)C(C)N1C(=O)c2ccccc2C1=O)c1c(N)n(CC(C)C)c(=O)[nH]c1=O (centres undefined)	-7	nt	-7	nt	-2	nt
N#CC1=C(c2ccccc2)/C(=C/c2ccccc2)OC1=O	11	19*	2	3	-1	23*
Brc1ccc(C2Nc3cccc4cccc(c34)N2)s1	33*	42*	8	34	4	28*
O=[N+]([O-])c1ccc(O)c(/C=N/NC(=S)Nc2ccc(Cl)cc2Cl)c1	10	43*	18	17	-2	48*
Cc1nn(-c2ccccc2)c(N2CCCC2)c1/C=N/NC(=O)c1cc2ccccc2cc1O	38*	27*	22	-3	3	9
CC(Sc1nnc(Nc2ccccc2)s1)C(=O)Nc1nc(-c2ccccc2)cs1 (centres undefined)	-21	-12	-2	-1	-5	nt
O=c1[nH]n2c(=O)c3c([nH]c2c1N=Nc1cccc(Cl)c1)CCC3	56*	21*	24	12	1	15
CN1C(=O)/C(=C/c2ccc(C(=O)Nc3ccc(O)cc3C(=O)O)cc2)SC1=S	35*	19*	30*	17	5	-12
CC1=C(C(=O)OC2CCCCC2)C(c2ccc(N(C)C)cc2)NC(=O)N1 (centres undefined)	3	-3	6	-5	-5	nt
COc1cc(/C=N/Nc2nc3c(c(=O)n(C)c(=O)n3C)n2Cc2ccccc2)ccc1OC(=O)c1ccco1	39*	19*	34*	2	0	-10
CN(C)S(=O)(=O)c1ccc(-c2csc(N/N=C/c3ccc(O)cc3)n2)cc1	35*	29*	3	-17	-7	9
CCCCn1c(N)c(N(CCOC)C(=O)CSCc2ccccc2C)c(=O)[nH]c1=O	-2	27*	5	5	0	1
CCCc1nnc(NC(=O)CSc2nc3ccccc3[nH]2)s1	-9	-1	7	12	-2	nt
Cc1cccn2c(=O)c(/C=C(\C#N)C(=O)NCc3ccco3)c(N3CCOCC3)nc12	0	0	-4	5	3	nt
CC(=O)N1CCN(c2ccc(NCc3ccc4c(c3)OCO4)cc2)CC1	2	2	18	27	1	nt

Compound activity deposited in PubChem BioAssay by The Scripps Research Institute Molecular Screening Center.
